RGS12 GoLoco inh – qHTS Assay for Inhibitors of RGS12 GoLoco Motif Activity (Red Fluorophore). Potency, µM (doses to about 61.6 µM), inactives show at the highest dose activity, negative = inhibition, most hits filed as inhibitors. AID 880, 2007. Gai1:RGS12 GoLoco peptide FP, rhodamine, 10 min. Guanine nucleotide-binding protein G(i) subunit alpha-1 (Homo sapiens), P63096. 230,000 compounds, 0.44% hits; active means well fitted inhibition curve with a large enough effect, not every such curve was filed as active; inactive means no such curve, though single readings can be large or run the other way; further: on the % scale 0 is the no-effect control and ±100 the full control effect; nearly all actives have a fitted effect of over 30% in size
RECQ1 helicase – qHTS Assay for Inhibitors of RecQ-Like Dna Helicase 1 (RECQ1). ATP-dependent DNA helicase Q1 (Homo sapiens), P46063. RECQ1 DNA unwinding, red fluorescence kinetic read. Potency, µM (series often up to 57.3 µM), inactives show at the highest dose activity, negative = inhibition, most hits filed as inhibitors. 240,000 compounds, 0.54% hits;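 further: plate controls were vehicle for no effect and no enzyme for full effect; nearly all actives have a fitted effect of over 30% in size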
Target sequence (P46063 whole entry, looked up): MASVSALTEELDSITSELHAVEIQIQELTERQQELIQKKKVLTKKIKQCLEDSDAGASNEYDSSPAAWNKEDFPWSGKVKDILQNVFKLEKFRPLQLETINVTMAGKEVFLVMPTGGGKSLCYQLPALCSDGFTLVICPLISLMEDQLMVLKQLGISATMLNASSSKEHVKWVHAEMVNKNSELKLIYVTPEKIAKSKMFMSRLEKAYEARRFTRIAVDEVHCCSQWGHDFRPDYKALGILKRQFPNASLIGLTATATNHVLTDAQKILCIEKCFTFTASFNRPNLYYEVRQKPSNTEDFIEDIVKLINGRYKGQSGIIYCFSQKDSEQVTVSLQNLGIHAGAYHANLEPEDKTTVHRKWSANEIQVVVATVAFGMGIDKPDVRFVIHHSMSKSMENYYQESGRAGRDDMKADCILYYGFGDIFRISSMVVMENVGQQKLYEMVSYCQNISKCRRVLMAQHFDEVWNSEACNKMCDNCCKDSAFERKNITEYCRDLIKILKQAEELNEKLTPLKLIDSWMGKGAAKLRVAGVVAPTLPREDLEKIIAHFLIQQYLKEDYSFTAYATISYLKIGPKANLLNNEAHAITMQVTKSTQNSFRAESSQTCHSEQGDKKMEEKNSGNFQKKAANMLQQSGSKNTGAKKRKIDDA
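RECQ1T1 50 nM; forked duplex (20 bp + 30-nt ss tails) 200 nM, ATP 2 mM final; pH 8.0, 2 mM MgCl2, 2.5 ug/ml poly(dI-dC); 15 min compound preincubation; discontinuous kinetic read over 2 h at RT.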
TR SRC2 fluor cs – Total Fluorescence Counterscreen for Inhibitors of the Interaction of Thyroid Hormone Receptor and Steroid Receptor Coregulator 2; TRb/SRC2 Texas Red total fluorescence interference; Potency, µM (series often up to 106 µM), without a hit: top-dose fluorescence change, negative = quenching; 280,000 compounds, 0.29% hits; AID 1479, 2009; active means well fitted curve in either direction with a large enough effect; inconclusive means small, poorly fitted or top-dose-only effect; further: on the % scale 0 is the no-effect control and ±100 the full control effect
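Human TRb ligand-binding domain at 0.6 uM with 20 nM Texas Red SRC2 peptide in Tris buffer containing 1 uM T3 and 5% DMSO, incubated with compound 5 h at ambient temperature. Total fluorescence (555/632 nm) calculated as parallel + 2 × perpendicular.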
BLM helicase inh – qHTS Assay for Inhibitors of Bloom's syndrome helicase (BLM); Potency, µM (doses to about 56.1 µM), for the others: top-dose activity change, negative = inhibition, actives largely listed as inhibitors; AID 2528, 2010; recombinant BLM DNA unwinding, fluorescence dequenching; RecQ-like DNA helicase BLM (Homo sapiens), P54132; 350,000 compounds, 0.2% hits;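 further: plate controls were vehicle for no effect and no enzyme for full effect; nearly all actives have a fitted effect of over 35% in size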
ERG Ets-DNA blk – qHTS for Small Molecule Inhibitors of the ERG Ets/DNA interaction; Transcriptional regulator ERG (Homo sapiens), P11308; fluorescence polarization, His-ERG Ets domain / labelled DNA; Potency, µM (highest dose often 76.9 µM), without a hit: at the top dose FP activity, negative = inhibition, actives largely listed as inhibitors; 370,000 compounds, 0.028% hits; active means well fitted inhibition curve with a large enough effect in the polarisation, with a control signal flat; inconclusive means small, poorly fitted or top-dose-only effect, or effect the other way, or a change in a side signal; inactive means no such curve, though single readings can be large or run the other way; the % refers to the polarisation;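 further: polarization taken with two DNA probes labelled with fluorescein and Texas red; % of control where 0% means no effect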
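His-tagged ERG Ets domain (1 uM in the protein solution; 300mM KCl, 50mM Tris-HCl, 1mM EDTA, 1mM DTT, pH 7.5) received compound, then a probe mix of 5 nM fluorescein-DNA and 100nM Texas-615-DNA. Fluorescence polarization was read for both dyes.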
TRb SRC2 PPI – qHTS for Inhibitors of the Interaction of Thyroid Hormone Receptor and Steroid Receptor Coregulator 2; Thyroid hormone receptor beta (Homo sapiens), P10828; TRbeta-SRC2 peptide binding, fluorescence polarization; receptor liganded with 1 µM T3; Potency, µM (highest dose often 106 µM), for the others: at the top dose activity change, negative = inhibition, actives largely listed as inhibitors; 280,000 compounds, 0.065% hits;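 further: plate controls were bound peptide for no effect and peptide without receptor for full effect; nearly all actives have a fitted effect of over 50% in size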
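Each compound concentration gave % activity, normalized to unbound and bound Texas Red SRC2 controls, from polarization read after 5 hr ambient incubation with T3-loaded human TRb LBD.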
* hit, by the source's call; i = inactive; ? = inconclusive; . = no result given; ! = a repeat was not active; [ ] = remark or other dose. Rows were chosen to be rich in hits. Some 0.71% of all compounds tested hit in one or more screens of this group. Unless noted, the call rests on the fitted dose curve; in most records, active means well fitted curve in the direction sought with a large enough effect; inconclusive means small, poorly fitted or top-dose-only effect, or another doubt; inactive means no such curve, though single readings can be large; an effect the other way counts as inactive or inconclusive. Potency means the concentration at half of the fitted maximal effect.

SMILES | RGS12 GoLoco inh | RECQ1 helicase | TR SRC2 fluor cs | BLM helicase inh | ERG Ets-DNA blk | TRb SRC2 PPI
O=C(CSc1nc2scc(-c3ccco3)c2c(=O)n1-c1ccccc1)N1CCOCC1 | -3% | i | -1% | -5% | -3% | -10%
Cc1ccc(C2CC(=O)Oc3cc(O)ccc32)cc1 (configuration not stated) | 66%[88.7 µM] | 66%[126 µM] | ? | 6%[120 µM] | 75% | ?
CCCCc1cc(=O)oc2cc(C)c3c(C(C)(C)C)coc3c12 | . | . | 100µM*[quencher] | -5% | 5% | -5%
C/C(=N\Nc1ccc([N+](=O)[O-])cc1)c1ccc(N)cc1 | 16% | 6% | 0.32µM*[quencher] | -1% | . | -27%[53 µM]
Cc1csc(NC(=O)c2cc(-c3ccco3)nc3ccccc23)n1 | 35% | -12% | 7.1µM*[quencher] | ? | 14% | -21%[53 µM]
O=c1cc(-c2cccc(O)c2)oc2c(O)c(O)ccc12 | 3% | 4.5µM* | -9% | -1% | . | -1%
Cc1ccc(NC(=O)Cc2ccccc2Cl)cc1S(=O)(=O)N(C)C | 11% | -14% | 0.1µM*[quencher] | -9% | -4% | -24%[53 µM]
O=C(Nc1nc(-c2cccs2)c(-c2ccccc2)s1)c1ccco1 | 12% | -5% | 0% | -21% | 7% | 14%
C[C@H]1COc2c(N3CCN(C)CC3)c(F)cc3c(=O)c(C(=O)NCc4ccco4)cn1c23 | 2% | -3% | -1% | 2% | . | 4%
CCC1(CC)C(=O)C2=C3C1[C@H](C(=O)OC)CC(C(=O)OC)C[C@H]3n1c(=O)n(-c3ccccc3)c(=O)n1[C@H]2C (some centres not stated) | . | i | 45µM*[fluorescent] | -3% | 2% | ?
CCN(CC)c1cc2c(cc1F)c(=O)c(S(=O)(=O)c1ccc(OC)cc1)cn2Cc1ccccc1 | . | . | 112µM*[quencher] | -4% | -1% | -25%
COc1ccc(NC(=O)c2cn3c4c(ccc(Cl)c4c2=O)OC(C)C3)cc1OC (configuration not stated) | . | . | 25µM*[quencher] | -6% | 7% | -18%
CCCCC[n+]1cccc2c3ccccc3ccc21 | 16µM* | 63% | 0% | 1% | -7% | 8%
CCOc1ccc(N=C2NC(=O)S/C2=C\c2ccc(Cl)cc2)cc1 | 25% | -12% | 0% | -5% | 11% | -16%
CC(/C=C/c1ccco1)=N\NC(=O)c1cc(C)[nH]n1 | 35% | 32µM* | -2% | -24% | 0% | -5%
CCOC(=O)c1ccc(NC(=S)N2CCSC2c2ccc(OC)cc2)cc1 (configuration not stated) | 7% | -16% | -3%[53 µM] | -4% | ? | -8%[53 µM]
COc1ccc2c(c1)O[C@@H](c1ccc3c(c1)OCO3)[C@H](OC(=O)N[C@H](C)C1CCCCC1)C2=O | 32µM* | -8% | -1% | 2% | . | -3%
COc1ccc2nc(-n3c(O)c(C4=c5ccccc5=NC4=O)[nH]c3=S)sc2c1 | 18% | -6% | ? | 20µM* | -2% | 15%
O=c1[nH]c2cc3c(cc2cc1CN(Cc1ccccc1)Cc1nnnn1Cc1ccco1)OCCO3 | 38% | ? | -5% | -27% | 16% | -1%
COCc1cc(C)nc(SCC(=O)Oc2ccccc2)c1C#N | 7% | -3% | -3% | -6% | 1% | 8%
NC(=O)CN1C(=O)C2(SCC(=O)N2c2cccc(F)c2)c2ccccc21 (configuration not stated) | . | . | -3% | -5% | -2% | 0%
CCOc1ccccc1NC(=O)Cc1coc2c(C)c(C)ccc12 | . | . | 35µM*[quencher] | -3% | 2% | -12%[53 µM]
O=C(O)CCCC/C=C(\c1ccccc1)c1cccnc1 | . | . | 0% | 2% | . | 9%
CCc1ccc(-n2nc(C)c3c(C)cc(=O)n(CC(=O)NCc4ccc(C)cc4)c32)cc1 | . | . | 0% | -1% | 0% | -9%
O=c1cc(-c2cccc(O)c2)oc2cc(O)ccc12 | 11% | i | -4% | -8% | . | -2%
SMILES | RGS12 GoLoco inh | RECQ1 helicase | TR SRC2 fluor cs | BLM helicase inh | ERG Ets-DNA blk | TRb SRC2 PPI
CS(=O)(=O)c1ccc(/C=N\NC(N)=S)cc1 | 5%[14.2 µM] | . | . | . | . | .
Cc1sc2ncn(CC(=O)N(C)c3cccc(C(F)(F)F)c3)c(=O)c2c1S(=O)(=O)N1CCN(c2ncccn2)CC1 | . | . | 0.079µM*[quencher] | -9% | 7% | -25%[53 µM]
COc1ccc(CNC(=O)COC(=O)c2cc(-c3ccco3)nc3ccccc23)cc1 | 12% | 11µM* | ? | -23% | . | -7%
COc1cccc(/C=N/Nc2nc3ccccc3n3cnnc23)c1 | -3% | -3% | -14% | 4% | -1% | 4%
CC(=O)Nc1ccc(C2Nc3c(C)cc(C)cc3-c3cc(C)nn32)cc1 (configuration not stated) | . | . | 0% | -4% | -12% | -2%
COc1cccc(/C=C/C(=O)OCC(=O)NCC2CCCO2)c1OC (configuration not stated) | -22% | -7% | 71µM*[quencher] | 4% | -9% | -17%[53 µM]
NN(c1ccccc1)c1ccccc1 | . | . | 0%[201 µM] | . | . | -2%[201 µM]
O=C1/C(=C\c2cc([N+](=O)[O-])ccc2O)SC(=S)N1Cc1ccc(Cl)cc1 | . | . | . | 32µM* | 5% | .
CC(C)CCNC(=O)C(CC(C)C)NC(=O)C1OC1C(=O)O (configuration not stated) | . | 8% | -8% | 4% | . | 4%
COc1ccc(Nc2c3ccccc3nc3ccccc23)cc1 | . | . | . | -7% | -4% | .
Cc1cc(O)c(/C=N/c2ccccn2)c(=O)o1 | 149% | ? | 21% | 3% | 24% | -4%
COc1ccc(CNC(=O)c2cnc3sc(N4CCOCC4)nn3c2=O)cc1 | . | . | 501µM*[quencher] | -7% | 5% | -9%
O=C(O)c1cccc(NC2=C(Cl)C(=O)c3ccccc3C2=O)c1 | 14µM* | 9% | -10% | -13% | 1% | 10%
O=C(N/N=C/c1cccn1-c1cccc(C(=O)O)c1)Nc1ccccc1 | 7% | 25µM* | -4% | -3% | . | 5%
CC(=O)N[C@@H](CC(=O)O)C(=O)O | 0%[21.6 µM] | -13%[25.9 µM] | -7%[53 µM] | 4%[21.4 µM] | 28µM* | -2%[53 µM]
Cc1c(N(C)CS(=O)(=O)O)c(=O)n(-c2ccccc2)n1C | 28µM*! | -10% | 2% | 1% | -9% | -13%
Cc1nc(Nc2ccc(Cl)cc2)cc(-c2ccccc2)n1 | . | . | 8% | -15% | 3% | 2%
CC[C@H](C)[C@H](NC(=O)[C@H](Cc1cnc[nH]1)NC(=O)[C@@H](NC(=O)[C@H](CCCNC(=N)N)NC(=O)[C@H](CCCCN)NC(=O)[C@H](CCCNC(=N)N)NC(=O)[C@H](CCCCN)NC(=O)[C@@H](N)CC(N)=O)[C@@H](C)CC)C(=O)NCC(=O)N1CCC[C@H]1C(=O)NCC(=O)N[C@@H](CCCNC(=N)N)C(=O)N[C@@H](C)C(=O)N[C@@H](Cc1ccccc1)C(=O)N[C@@H](Cc1ccc(O)cc1)C(=O)N[C@H](C(=O)N[C@H](C(=O)N[C@@H](CCCCN)C(=O)N[C@@H](CC(N)=O)C(=O)N[C@H](C(=O)N[C@H](C(=O)NCC(=O)N[C@H](C(=O)N[C@H](C(=O)N[C@@H](CS)C(=O)O)[C@@H](C)CC)[C@@H](C)O)[C@@H](C)CC)[C@@H](C)CC)[C@@H](C)O)[C@@H](C)O | . | -2% | 1% | 7% | . | 2%
Cc1ccc(-c2cc3nccc(-c4cc([N+](=O)[O-])ccc4O)n3n2)cc1 | . | . | 45µM*[quencher] | -2% | 12% | -6%
